Assay [1] deals with Zika virus NS2B-NS3 protease. The assay can be described thus: Primary screen GU AMC qHTS for Zika virus inhibitors (AID 1347154). Also: nearly all actives have a fitted effect of over 70% in size. The method in brief:
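Fluorogenic AMC-substrate cleavage by noncovalent NS2B-NS3 protease complex (25 nM, pH 8.0 Tris buffer with Tween 20) followed for 15 minutes at room temperature (~20% conversion). Percent inhibition from ex340/em450 signal change, fitted by 4-parameter Hill equation.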
On the technique in general: qHTS replaces the single test concentration by a dilution series.

The subject of assay [2] is Zika virus NS2B-NS3 protease (linked construct). Kind of assay: Confirmatory screen NINDS AMC qHTS for Zika virus inhibitors (AID 1347152). Also: nearly all actives have a fitted effect of over 70% in size. Also: potency is read from the fitted curve at half-maximal effect. In outline:
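Linked NS2B-NS3 protease, 1 nM, in 10 mM Tris-HCl pH 8.0, 0.01% Tween 20; compounds preincubated 15 min at room temperature. Nle-KRR-AMC 10 microM (Km 18.3 µM); 15-min fluorescence change (340/450 nm) fitted to 4-parameter Hill.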

For assay [3], the system named is Zika virus NS2B-NS3 protease (unlinked complex). The assay can be described thus: Primary screen GU Rhodamine qHTS for Zika virus inhibitors: Unlinked NS2B-NS3 protease assay (AID 1347159). Also: nearly all actives have a fitted effect of over 60% in size. Also: potency is read from the fitted curve at half-maximal effect. In outline: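 In dose–response format, inhibition of unlinked protease (25 nM) was measured with 1.5 microM bis-peptide Rhodamine110 substrate. Aprotinin served as the intraplate control.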

Assay [4] in a line: Confirmatory screen NINDS Rhodamine qHTS for Zika virus inhibitors (AID 1347161). Also: potency is read from the fitted curve at half-maximal effect; nearly all actives have a fitted effect of over 60% in size. As to conditions: purified enzyme assay, Rhodamine110 substrate fluorescence, 15 min. In outline: (§1)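 Each compound, titrated, sat 15 min with 25 nM linked protease before 1.5 microM Rhodamine110 substrate went in. Fluorescence gain over the next 15 min, in pH 8.0 Tris with Tween 20, gave Hill-fitted curves.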

Assay [5] in a line: HepG2 cells viability qHTS for Zika virus inhibitors (AID 1347168). The method in brief: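 Luminescent ATP readout (CellTiter Glo) after 30 min at 37 degrees C gives viability; cells in DMEM + 4% FBS were treated 24 to 48 hours with compound, following overnight attachment.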
Assay [6] is described as follows: Tertiary RLuc qRT-PCR qHTS assay for Zika virus inhibitors (AID 1347169). Also: nearly all actives have a fitted effect of over 55% in size. Also: potency is read from the fitted curve at half-maximal effect. In outline: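 Vero cells (1,000/well) infected with recombinant ZIKV-RLuc (Cambodian) at MOI 1-2 after compound addition, 48-72 hrs at 37 degrees C. Live-cell Renilla luciferase substrate added; luminescence read after 1-1.5 hrs.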
A general note: Quantitative PCR measures a nucleic acid by following its amplification.

Assay [7] addresses Furin (Homo sapiens) (UniProt P09958). Kind of assay: Furin counterscreen qHTS for Zika virus inhibitors (AID 1347149).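 Also: purified recombinant full-length human furin enzyme at 5 nM; fluorescence gain from furin cutting a BOC-RVRR-AMC peptide substrate over 15 min; top concentration of the series differs between compounds; nearly all actives have a fitted effect of over 70% in size.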 The method in brief: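 Counterscreen measures cleavage of 2 microM BOC-RVRR-AMC, below its ~15 microM Km, by 5 nM full-length human furin at pH 7.0 after a 15-min compound preincubation. Inhibition derives from the 15-min fluorescence increase at 37C.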
On the technique in general: The purpose of a counterscreen is to sort out artefacts and off-target activity.

Assay [8] has as its system Zika virus NS2B-NS3 protease (unlinked complex). Kind of assay: Confirmatory screen GU AMC qHTS for Zika virus inhibitors (AID 1347153).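 Also: enzyme at 25 nM with substrate at 10 µM below its Km of 18.3 µM; potency is read from the fitted curve at half-maximal effect; nearly all actives have a fitted effect of over 70% in size.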 As to conditions: Recombinant NS2B-NS3 protease, AMC substrate fluorescence. In outline:
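Unlinked NS2B-NS3 complex (25 nM) in 10 mM Tris-HCl pH 8.0, 0.01% Tween 20 preincubated 15 min with compound, then 10 microM Bz-Nle-KRR-AMC (Km 18.3 µM). Fluorescence change over 15 min, normalized, Hill-fitted.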

A short description of assay [9]: Confirmatory screen GU Rhodamine qHTS for Zika virus inhibitors qHTS (AID 1347157). As to conditions: purified enzyme assay, Rhodamine110 substrate fluorescence, 15 min. In outline:
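A qHTS format was used, with compound concentrations ranging up to 114 microM. Each compound was preincubated with 25 nM NS2B-NS3 protease, and the substrate was then added at 1.5 microM. Curves were fitted with a 4-parameter Hill model.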

Assay [10] is described as follows: ZIKV-mCherry secondary qHTS for Zika virus inhibitors (AID 1347158). Also: top concentration of the series differs between compounds. In outline:
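This orthogonal imaging screen measured ZIKV-mCherry infection of Vero cells exposed to compound, MOI 1, 48-72 h. Percent infection came from segmented nuclei scored mCherry-positive above 3 SD of negative controls.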

The subject of assay [11] is Zika virus NS2B-NS3 protease (linked construct). Kind of assay: Primary screen NINDS Rhodamine qHTS for Zika virus inhibitors (AID 1347160). Also: nearly all actives have a fitted effect of over 55% in size. Also: potency is read from the fitted curve at half-maximal effect. In outline:
as §1

The subject of assay [12] is Zika virus NS2B-NS3 protease (linked). Kind of assay: 384 well plate NINDS AMC confirmatory qHTS for Zika virus inhibitors (AID 1347163). Also: potency is read from the fitted curve at half-maximal effect; nearly all actives have a fitted effect of over 50% in size. The method in brief:
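Enzyme (5, 30 or 60 nM final) first met test compounds for ~15 min. The AMC-tagged peptide Ac-VKTGKR-AMC followed at 30 microM. Fluorescence was then recorded at 25 min and scaled against no-enzyme and no-inhibitor wells.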

In assay [13] the test system is Zika virus NS2B-NS3 protease (linked construct). The assay can be described thus: 384 well plate NINDS Rhodamine confirmatory qHTS for Zika virus inhibitors (AID 1347164).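 Also: fluorescence from protease cleavage of Ac-LKRR-rhodamine 110 substrate; top concentration of the series differs between compounds; nearly all actives have a fitted effect of over 65% in size.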 The method in brief: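 Linked NS2B-NS3 protease (final 5, 30 or 60 nM) preincubated ~15 minutes with compounds, then 10 microM Ac-LKRR-Rhodamine 110 added. Fluorescence (485/538 nm) read after 25 minutes at room temperature, normalized to no-enzyme and no-inhibitor controls.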

The nature of assay [14]: qHTS of pediatric cancer cell lines to identify multiple opportunities for drug repurposing: Primary screen for control Hh wild type fibroblast cells (AID 1347106).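 Also: series mostly up to about 46 µM; a drop in luminescence marks cytotoxicity and a rise apparent proliferation; nearly all actives have a fitted effect of over 55% in size.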 The method in brief: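 Cells (500-1,000/well) in growth media were settled 5 h at 37 degrees C, then given compounds for 48 h. Viability was read as CellTiter-Glo luminescence. Primary runs used MIPE at 11 points (0.78 nM-46 µM) and NPC at 8 points (0.59 nM-46 µM); follow-ups used 11 points.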

Assay [15] can be described thus: qHTS of pediatric cancer cell lines to identify multiple opportunities for drug repurposing: Primary screen for Rh30 cells (AID 1347107). Also: series mostly up to about 46 µM; nearly all actives have a fitted effect of over 75% in size. The method in brief: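 Cells (500-1,000/well) rested 5 h, then received compounds for 48 h; metabolically active cells were measured by CellTiter-Glo luminescence. Final concentrations spanned up to 46 µM (MIPE, 11-point) or 0.59 nM-46 µM (NPC, 8-point) in primary screens, 11-point in follow-ups.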

Assay [16] in a line: qHTS of pediatric cancer cell lines to identify multiple opportunities for drug repurposing: Primary screen for Rh41 cells (AID 1347108). The method in brief:
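Following a 5-hour attachment period, cells at 500-1,000/well received compounds and were cultured for 48 hours. CellTiter-Glo was added and luminescence read to estimate viable, metabolically active cells.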

Inconclusive results are not listed. Active and inactive are the calls of the source. Calls follow the shape of the dose curve; as a rule, active = well fitted curve in the direction sought with a large enough effect; inconclusive = small, poorly fitted or top-dose-only effect, or another doubt; inactive = no such curve, though single readings can be large; an effect the other way counts as inactive or inconclusive.

Furin (Homo sapiens), sequence (P09958 whole entry, looked up): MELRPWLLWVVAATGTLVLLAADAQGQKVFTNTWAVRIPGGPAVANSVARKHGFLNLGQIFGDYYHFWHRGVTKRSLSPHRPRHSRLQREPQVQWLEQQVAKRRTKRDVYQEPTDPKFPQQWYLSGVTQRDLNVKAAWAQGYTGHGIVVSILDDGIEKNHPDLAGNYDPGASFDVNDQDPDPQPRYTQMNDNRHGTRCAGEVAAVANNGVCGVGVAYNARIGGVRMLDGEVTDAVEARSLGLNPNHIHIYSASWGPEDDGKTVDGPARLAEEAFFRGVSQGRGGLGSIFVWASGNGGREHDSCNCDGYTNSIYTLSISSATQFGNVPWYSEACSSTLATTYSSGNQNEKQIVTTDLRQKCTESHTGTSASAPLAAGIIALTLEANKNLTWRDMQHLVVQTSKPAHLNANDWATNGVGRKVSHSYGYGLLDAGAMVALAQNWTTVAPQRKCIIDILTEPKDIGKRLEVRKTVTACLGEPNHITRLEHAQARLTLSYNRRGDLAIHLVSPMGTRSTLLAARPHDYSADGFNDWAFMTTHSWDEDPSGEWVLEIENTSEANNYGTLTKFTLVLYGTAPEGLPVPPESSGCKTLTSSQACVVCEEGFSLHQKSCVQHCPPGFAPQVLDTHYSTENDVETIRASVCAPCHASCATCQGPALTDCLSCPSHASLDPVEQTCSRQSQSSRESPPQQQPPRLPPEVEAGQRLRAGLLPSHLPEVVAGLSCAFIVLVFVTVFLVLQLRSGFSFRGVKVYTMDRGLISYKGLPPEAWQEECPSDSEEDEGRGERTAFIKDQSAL

As for `CC(NC(=O)Cc1cc(F)cc(F)c1)C(=O)NC(C(=O)OC(C)(C)C)c1ccccc1` (stereo unspecified), in assay [1], the call was inactive.
Consider `CC(C)(O)C1CC=C(C(=O)OCC2OC(Oc3c(O)cc(C(=O)O)cc3O)C(O)C(O)C2O)CC1` (stereo unspecified), for which the Potency result in [2], in [3] and in [6] was “inactive” in each case. Also, in assay [4], the Potency was 7.64 µM (active). The result in [5] was inactive.
Regarding `CC(C)C(=O)c1cn(CC(=O)COc2ccc(Oc3ccccc3)cc2)c2ccc(C(=O)O)cc12`, the Potency result in [7] and in [13] was “inactive” in each case. Moreover, the Potency in assay [2] was 44.1 µM (active); in assay [8], 44.1 µM (active); in [9], 8.79 µM (active); in assay [3], 8.91 µM (active); in assay [11], 8.91 µM (active); in assay [4] it was 5.55 µM (active). Also, the Potency is 44.7 µM (active) in assay [12] and 18.6 µM (active) in assay [6]. For the same compound, the compound was classed as inactive in [10] and in assay [5].
Regarding `CCCCS(=O)(=O)Nc1ncnc(OCCOc2ncc(Br)cn2)c1-c1ccc(Br)cc1`, the results for the Potency in assay [9] and in [4] were 22.1 µM (active) and 35 µM (active), respectively. Further, the Potency entry in assay [3] and in assay [6] was “inactive” each time.
In the case of `CC(=O)OC(C)OC(=O)C(C)c1ccc(-c2ccccc2)c(F)c1` (stereo unspecified), the result in assay [14], in [15], in assay [16] and in [1] was inactive.
Regarding `OC[C@H]1O[C@@H](Oc2ccc(O)c3cccc(O)c23)[C@H](O)[C@@H](O)[C@@H]1O`, the results for the Potency in [9], in assay [3] and in assay [4] were 4.85 µM (active), 10 µM (active) and 6.1 µM (active), respectively. The Potency result in assay [11] and in [6] was “inactive” each time.
Consider `NCc1ccc(OCCCc2sc(-c3ccc4c(c3)/C(=N/Nc3nc5ccccc5s3)CCC4)nc2C(=O)O)cc1`, for which the Potency was 13.9 µM (active) in assay [9], 39.8 µM (active) in [3] and 17.5 µM (active) in assay [4]. Moreover, the Potency entry in assay [11] and in assay [6] was “inactive” throughout.
As to `CC1C/C=C/C=C\CCCCC(O)C/C=C/C(=O)O1` (stereo unspecified), the results for the Potency in assay [9], in assay [3] and in [4] were 44.1 µM (active), 17.8 µM (active) and 49.4 µM (active), respectively. The Potency entry in [11] and in assay [6] was “inactive” in each case.
